Source: PubChem BioAssay
Pf Dd2 inh – blocks in vitro growth of P. falciparum Dd2; AID 1347417; 4.3% of 120,000 active; Potency, µM (highest dose often 28.9 µM), for the others: at the top dose activity, negative = inhibition, hits mostly inhibitors; P. falciparum Dd2 growth, SYBR Green, 72 h; active = well fitted inhibition curve with a large enough effect;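 note: plate controls were DMSO vehicle for no effect and reference drug for full effect; nearly all actives have a fitted effect of over 65% in size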
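Readout: SYBR Green fluorescence, 485 nm excitation, 535 nm emission, after ~16 h lysis at 37C. Before that, Dd2-infected red cells (2.5% hematocrit) grew 72 h with compound, 29 uM top final concentration.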
An asterisk follows results filed as active; i = inactive; [ ] = another dose, or the depositor's remark. This excerpt belongs to a sample that is enriched for hits. Potency is the fitted concentration of half-maximal effect.

SMILES	Pf Dd2 inh
COc1ccc(OC)c(S(=O)(=O)NC[C@H]2C[C@@H]3CCN2C[C@@H]3c2cc(-c3ccc4ccccc4c3)nn2C)c1	i
O=C(c1ccncc1)N1CCC(N2C(=O)C(OCC3CC3)C23CCOCC3)CC1 (stereo unspecified)	20%
COc1ccc(CNC(=O)C2CCCN(S(=O)(=O)c3cccc4nsnc34)C2)cc1 (stereo unspecified)	-19%
CSCc1ccc(C(=O)N2CCN(c3ccc(C)cc3)C(=O)C2)o1	-25%
CC(C)N1CCN(C(=O)CCC[C@@H]2[C@H]3CCCN4CCC[C@@H](CN2Cc2ccccc2)[C@@H]34)CC1	4µM*
Cc1nc(C)c(C(=O)NCC(=O)N2CCCCCCNC(=O)CC2c2ccccc2)s1 (stereo unspecified)	-1%
CC(C)c1noc([C@@H]2C[C@H]3C(=O)NCCCCCCN(C(=O)c4cccc(C#N)c4)[C@H]3C2)n1	i
CC[C@H]1CN2CC[C@H]1C[C@@H]2CNS(=O)(=O)c1cccs1	-5%[44.1 µM]
CC(=O)c1cccc(NC(=O)NC[C@H]2C[C@@H]3CCN2C[C@@H]3c2cc(-c3cccs3)nc(C)n2)c1	i
Cc1ncccc1C(=O)N1[C@H]2CC[C@@H]1c1cnc(-c3ccc(F)cc3)nc1C2	-3%
CC(NC(=O)C1CCN(c2cc(C(F)(F)F)ncn2)CC1)c1ccccc1 (stereo unspecified)	-16%
CCOc1ccc(N(CC)S(=O)(=O)N2CCCC(C(=O)Nc3cc(Cl)ccc3OC)C2)cc1 (stereo unspecified)	10µM*
COc1ccccc1CNC(=O)C1Cn2cccc2C(=O)N1Cc1cccnc1 (stereo unspecified)	4.5µM*
Cn1cc(-c2ccccc2F)c2nc(COc3ccc(C(=O)O)cc3)cn2c1=O	-14%[44.1 µM]
O=C(Nc1ccc2c(c1)OCCO2)N1[C@H]2CC[C@@H]1c1cncnc1C2	-3%
CS(=O)(=O)NC[C@H]1C[C@@H]2CCN1C[C@@H]2CN1CCc2ccccc2C1	-16%[44.1 µM]
CC(=O)N1CC2(CCCN(Cc3cccnc3)C2)Cc2ccccc21 (stereo unspecified)	2%
COc1ccc(-c2nc(C)nc3c2CCN(CC2CC2)CC3)cc1	i
CN(c1ncnc2c1c(-c1ccccc1)cn2-c1ccc(F)cc1)C1CCCCC1	-7%
COc1ccc(S(=O)(=O)N2CCCCC2)cc1C(=O)Nc1cccc(C(F)(F)F)c1	i
COc1cc2c(c(OC)c1)C(c1cc(OC)c(OC)c(OC)c1)CC(=O)N2 (stereo unspecified)	-26%
O=C(Cc1c(F)cccc1Cl)N1CCN(c2cc(-c3ccccc3)[nH]n2)CC1	-2%
C=C[C@H]1CN2CC[C@H]1C[C@@H]2CNS(=O)(=O)Cc1ccccc1	7.1µM*
O=C(CSc1nc(-c2ccccc2)no1)N1CCN(c2ccccc2)CC1	10µM*
Cc1cccc(N2CCN(S(=O)(=O)c3cc(Br)cc4c3N(C(=O)C3CC3)CC4)CC2C)c1 (stereo unspecified)	11µM*
SMILES	Pf Dd2 inh
CN1CCN(c2cc(=O)c3ccnc(N4CCN(c5ccccn5)CC4)c3o2)CC1	-14%[44.1 µM]
O=C(CC1CCN(C(=O)C2CCC2)C1)NCc1ccccc1 (stereo unspecified)	41%
Cc1nc(-c2cccc(S(=O)(=O)N3CCC(C(=O)NCc4ccccc4Cl)CC3)c2)no1	25%
Cc1ccc(-c2nc3c(c(SCC(=O)Nc4ccccc4Cl)n2)Cc2c(CO)cnc(C)c2O3)cc1	19%
Cc1ccc(-n2cc3c(c2-c2ccccc2Br)c(=O)n(C)c(=O)n3C)cc1N	13µM*
O=C1NCN(Cc2ccc(Cl)cc2)C12CCN(Cc1cccc(C(F)(F)F)c1)CC2	-6%
COc1ccc(-c2ccc3ncc(Nc4cccc(Cl)c4)n3n2)cn1	-7%[44.1 µM]
Cc1ccc(NC(=O)N(C)CC2CCOCC2)cc1F	-23%
CC(=O)N1CC2(Cc3ccccc31)CN(C(=O)Cc1ccc(F)cc1)C2	i
O=C1NCc2ccccc2CC12CCCN2Cc1cc(O)cc(O)c1 (stereo unspecified)	4%
COc1cccc(CN2CCCC(c3nc(-c4cnccn4)no3)CCNC(=O)CC2)c1OC (stereo unspecified)	i
COCC(=O)NC[C@H]1C[C@@H]2CCN1C[C@@H]2c1cc(-c2ccccc2)nc(C)n1	i
Cc1ccccc1C(=O)Nc1ccc2nc(SCCOc3ccccc3)sc2c1	i
Cc1ccc(-c2c(C(=O)N(C)Cc3ccccc3)oc(=O)c3ccccc23)cc1	-12%
O=C(CN1CCCC1)N[C@H]1CC[C@H](Nc2nccc(-c3cccnc3)n2)C1	-3%
O=C(c1cc2cc(F)ccc2[nH]1)N1CCC(CO)(CCCc2ccccc2)CC1	-13%
CC(C)(C)OC(=O)N1CCC(c2c(C(=O)NC3CCCCC3)cnn2-c2ccc(F)cc2F)CC1	-11%
Cc1ccc(CNC(=O)c2cnn(-c3ccc(F)cc3F)c2C2CCN(C(=O)OC(C)(C)C)CC2)cc1	11µM*
CC(C)c1ccc(CNC(=O)C2CCN(c3cc(C(F)(F)F)ncn3)CC2)cc1	76%
O=C1CO[C@H]2CN(c3ncccn3)C[C@H]2N1Cc1ccncc1	21%[44.1 µM]
CCOc1ccc(NC(=O)Nc2cc3c(cc2N2CCCCC2)n(C)c(=O)n3C)cc1	-15%
COc1cc2c(cc1CCc1ccccc1)N(C(=O)c1ccn(C)n1)CC21CCN(C(C)=O)CC1	10µM*
COc1ccc(-c2noc(N3CCC(C(=O)Nc4ccc(OC)c(OC)c4)CC3)n2)cc1	21%
CCN(CC)S(=O)(=O)NC1CCCN(CCCc2ccccc2)C1 (stereo unspecified)	-2%
O=C(c1ccccc1)N1CCC(c2nn(-c3ccc(F)cc3)c(=O)[nH]2)CC1	9%
SMILES	Pf Dd2 inh
CNC(=O)[C@H]1C[C@H](Oc2cccnc2)CN1S(=O)(=O)c1cccc(OC)c1	-33%
Cc1ccc(C)c(NC(=O)N2CC=C(c3c[nH]c4ccccc34)CC2)c1	4µM*
OC(c1cccc(C(F)(F)F)c1)c1nc(Nc2ccc(F)cc2)n[nH]1 (stereo unspecified)	-21%[44.1 µM]
CN(C)c1ccc(CNC(=O)C2CCN(c3nc4ccccc4[nH]3)CC2)cc1	29%
Cc1noc2ncnc(N3CCC4(CC3)CC(c3ccccc3)CN(C)C4)c12 (stereo unspecified)	11µM*
Cc1nc(CCCNC(=O)[C@H]2CNC[C@@H](C(=O)N3CCOCC3)C2)sc1C	-6%
Cc1ccc(N2C(=S)N[C@H]3[C@@H](O)[C@H](O)C[C@@H](C(=O)N4CCCCC4)[C@H]32)cc1	i
CN1C(=O)N(C)C2(CCN(CCOc3ccc(F)cc3)C2)C1=O (stereo unspecified)	-3%
Cc1cc(=O)n(CC(=O)Nc2cccc(C)c2C)c(N(C)Cc2ccccc2)n1	i
COc1ccccc1CNC(=O)C[C@@H]1CCNC[C@@H]1Cc1cc(CSc2ccccc2)on1	-17%
COc1ccccc1NS(=O)(=O)c1cc2c(cc1Cl)NC(=O)CO2	8.9µM*
CCN1c2cc(C(=O)Nc3ccc(Br)c(C)c3)ccc2C(=O)N2CCCCC21 (stereo unspecified)	5.6µM*
Cc1cc(C)c(NC(=O)Nc2ccc3snnc3c2)c(C)c1	i
O=C1COc2ccc(-c3cccnc3)nc2CN1Cc1ccc(C(F)(F)F)cc1	-25%[44.1 µM]
O=S1(=O)NCC2(CCCN(Cc3ccccn3)C2)Oc2ncccc21 (stereo unspecified)	13%
COCC(=O)NC[C@H]1C[C@@H]2CCN1C[C@@H]2c1cc(-c2ccccc2OC)nc(C)n1	i
CCOc1cc(C2CC(=O)Nc3cc4c(cc32)OCCO4)ccc1O (stereo unspecified)	-12%
